22 molecules from PubChem BioAssay (NCATS) can be followed below.

Each structure is given as a SMILES string. Results filed as inconclusive are left out. Values without a mark were called inactive. Active and inactive are the calls of the source. Calls come from the whole dose curve; as a rule, active = well fitted curve in the direction sought with a large enough effect; inconclusive = small, poorly fitted or top-dose-only effect, or another doubt; inactive = no such curve, though single readings can be large; an effect the other way counts as inactive or inconclusive.

The target of assay [1] is Rap guanine nucleotide exchange factor 3 (Homo sapiens) (UniProt O95398). Put plainly: Confirmatory qHTS for agonist of cAMP-regulated guanine nucleotide exchange factor 3 (EPAC1) (AID 1645881).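 Note: EPAC1 catalysed release of BODIPY-GDP from Rap1B seen as fluorescence loss; 100% = effect of cAMP agonist control; nearly all actives have a fitted effect of over 75% in size.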 On the technique in general: Quantitative high-throughput screening tests each substance at several concentrations.
In assay [2] the target is Rap guanine nucleotide exchange factor 4 (Homo sapiens) (UniProt Q8WZA2). The experiment in a line: Confirmatory qHTS for agonist of cAMP-regulated guanine nucleotide exchange factor 4 (EPAC2) (AID 1645884).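 Note: nucleotide exchange releases bodipy-GDP from Rap1 and this lowers its fluorescence; % is set by controls: 0 for no effect and ±100 for the full control effect; nearly all actives have a fitted effect of over 65% in size.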
Assay [3] has the same target. Put plainly: Confirmatory qHTS for antagonist of cAMP-regulated guanine nucleotide exchange factor 4 (EPAC2) (AID 1645885). For activity change, negative = inhibition: % is set by controls: 0 for no effect and ±100 for the full control effect. Note: nearly all actives have a fitted effect of over 25% in size. Note: potency is the fitted concentration of half-maximal effect.
Assay [4] concerns the target Rap guanine nucleotide exchange factor 3 (Homo sapiens) (UniProt O95398). The experiment in a line: Counterscreen qHTS for antagonist of cAMP-regulated guanine nucleotide exchange factor 3 (EPAC1) (AID 1645888).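 Note: fluorescence loss as bound BODIPY-GDP is released from Rap1B; % of control where 0% means no effect.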 In outline: (§1)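 Measured: fluorescence of BODIPY-GDP bound to Rap1B, which falls as exchange proceeds. Conditions include 50 uM competing GDP, 5 and 30 min reads, and a later cAMP challenge for antagonist detection.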

For assay [5] the target is unchanged. The experiment in a line: Counterscreen qHTS for agonist of cAMP-regulated guanine nucleotide exchange factor 3 (EPAC1) (AID 1645889). Note: % of control where 0% means no effect; nearly all actives have a fitted effect of over 40% in size. The gist of the method: as §1
For orientation: Counterscreens check selectivity or assay interference.

Chain of Rap guanine nucleotide exchange factor 3 (Homo sapiens) (O95398 whole entry, looked up): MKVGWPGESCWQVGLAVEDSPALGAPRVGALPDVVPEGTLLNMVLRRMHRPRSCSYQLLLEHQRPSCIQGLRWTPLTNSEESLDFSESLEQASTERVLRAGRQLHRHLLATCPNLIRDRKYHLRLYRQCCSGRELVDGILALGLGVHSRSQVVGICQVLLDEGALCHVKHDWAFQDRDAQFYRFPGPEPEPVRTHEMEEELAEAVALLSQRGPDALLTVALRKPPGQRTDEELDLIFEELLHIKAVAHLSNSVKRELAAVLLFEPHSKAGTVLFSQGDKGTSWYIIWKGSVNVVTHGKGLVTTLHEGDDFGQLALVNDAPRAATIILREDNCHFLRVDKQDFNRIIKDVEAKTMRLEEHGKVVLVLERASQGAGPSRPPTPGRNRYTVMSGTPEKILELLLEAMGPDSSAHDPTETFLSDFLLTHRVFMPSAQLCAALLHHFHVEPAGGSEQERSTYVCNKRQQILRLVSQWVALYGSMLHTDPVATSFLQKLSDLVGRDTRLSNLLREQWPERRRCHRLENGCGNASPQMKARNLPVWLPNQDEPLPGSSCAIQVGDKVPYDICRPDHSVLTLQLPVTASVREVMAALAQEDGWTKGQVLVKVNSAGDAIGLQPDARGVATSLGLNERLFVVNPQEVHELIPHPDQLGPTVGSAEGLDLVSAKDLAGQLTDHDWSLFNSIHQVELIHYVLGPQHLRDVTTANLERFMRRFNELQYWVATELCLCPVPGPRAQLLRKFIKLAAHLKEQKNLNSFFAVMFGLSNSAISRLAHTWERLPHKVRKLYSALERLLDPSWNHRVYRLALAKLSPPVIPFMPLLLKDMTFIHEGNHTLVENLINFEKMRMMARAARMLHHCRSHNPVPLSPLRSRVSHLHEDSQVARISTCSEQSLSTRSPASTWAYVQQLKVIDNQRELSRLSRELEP
Chain of Rap guanine nucleotide exchange factor 4 (Homo sapiens) (Q8WZA2 whole entry, looked up): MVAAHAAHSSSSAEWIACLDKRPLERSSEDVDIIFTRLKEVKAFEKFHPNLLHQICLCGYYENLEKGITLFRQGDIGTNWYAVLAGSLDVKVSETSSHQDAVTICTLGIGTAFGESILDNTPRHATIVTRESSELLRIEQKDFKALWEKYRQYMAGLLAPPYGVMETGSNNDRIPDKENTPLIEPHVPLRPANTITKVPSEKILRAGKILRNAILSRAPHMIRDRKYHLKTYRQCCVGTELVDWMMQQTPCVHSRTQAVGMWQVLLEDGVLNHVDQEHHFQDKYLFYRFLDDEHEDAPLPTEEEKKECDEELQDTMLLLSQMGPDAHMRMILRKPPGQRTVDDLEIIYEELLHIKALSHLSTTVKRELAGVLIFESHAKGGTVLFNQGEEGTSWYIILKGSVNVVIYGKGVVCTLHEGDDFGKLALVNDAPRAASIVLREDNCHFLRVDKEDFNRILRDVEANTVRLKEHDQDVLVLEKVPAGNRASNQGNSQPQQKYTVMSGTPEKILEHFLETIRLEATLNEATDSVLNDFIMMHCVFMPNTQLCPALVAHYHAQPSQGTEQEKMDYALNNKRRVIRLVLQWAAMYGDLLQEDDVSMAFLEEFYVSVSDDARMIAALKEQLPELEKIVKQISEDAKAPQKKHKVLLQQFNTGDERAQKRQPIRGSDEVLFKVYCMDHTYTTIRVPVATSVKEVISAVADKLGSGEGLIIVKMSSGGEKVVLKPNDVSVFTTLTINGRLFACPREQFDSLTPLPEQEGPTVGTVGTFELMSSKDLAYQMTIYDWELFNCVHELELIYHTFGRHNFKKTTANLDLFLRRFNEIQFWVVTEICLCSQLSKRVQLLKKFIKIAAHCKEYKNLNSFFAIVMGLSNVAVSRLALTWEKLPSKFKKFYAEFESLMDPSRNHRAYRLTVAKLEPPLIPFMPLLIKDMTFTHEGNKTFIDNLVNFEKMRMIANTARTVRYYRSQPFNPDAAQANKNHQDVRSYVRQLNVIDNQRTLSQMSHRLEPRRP

Regarding `COc1ccccc1NC(=O)CSc1sc2c(O)cc(=O)[nH]c2c1C#N`, the Potency entry in assay [1] and in assay [3] was “inactive” each time. For the same molecule, the activation in assay [2] was 3.66% [at 17.1 µM, percent relative to cAMP agonist control]; in assay [5], 12.5% [at 30.8 µM]. The activity change, negative = inhibition in assay [4] was 0.384% [at 30.8 µM].
As to `C[C@@H]1ON(C)[C@H]2C[C@H]3c4[nH]c5ccc(-c6ccc7c(c6)OCO7)cc5c4CCN3C(=O)[C@@H]12`, the Potency entry in assay [1] and in assay [3] was “inactive” each time. Further, the activation in assay [2] is 1.59% [at 17.1 µM, percent relative to cAMP agonist control]; in assay [5] it was 32% [at 30.8 µM]. The activity change, negative = inhibition in assay [4] was -7.04% [at 30.8 µM].
As for `O=C1CC(c2ccccc2)=NN1c1nc(-c2ccccc2)cs1`, the Potency entry in assay [1], in assay [2], in assay [3], in assay [4] and in assay [5] was “inactive” throughout.
For `O=C(O)C(Cc1c[nH]c2ccccc12)NS(=O)(=O)c1cccc(Cl)c1Cl` (stereo not given), the Potency entry in assay [1], in assay [2], in assay [3], in assay [4] and in assay [5] was “inactive” each time.
For `CC(=O)NC(C)(c1ccccc1)c1nc(-c2cccc(C(F)(F)F)c2)cs1` (stereo not given), the Potency entry in assay [1], in assay [2], in assay [3], in assay [4] and in assay [5] was “inactive” throughout.
In the case of `Cc1cc2nc(-c3ccc(SCc4ccccn4)nc3)[nH]c2cc1C`, the Potency result in assay [1] and in assay [3] was “inactive” in each case. Also, the activation is 4.1% [at 17.1 µM, percent relative to cAMP agonist control] in assay [2] and 19.2% [at 30.8 µM] in assay [5]. In assay [4], the activity change, negative = inhibition was 1.95% [at 30.8 µM].
As for `CC(=O)Nc1ccc(S(=O)(=O)/N=C2/NC(=O)/C(=C\c3ccco3)S2)cc1`, the Potency result in assay [1], in assay [2], in assay [4] and in assay [5] was “inactive” in each case. Further, the Potency in assay [3] was 84.9 µM (active).
`O=C(O)c1ccccc1NC(c1ccccc1)c1ccc(Cl)cc1` (stereo not given): the Potency entry in assay [1], in assay [2], in assay [3], in assay [4] and in assay [5] was “inactive” in each case.
With `O=[N+]([O-])c1cc(CN2CCN(c3cccc(C(F)(F)F)c3)CC2)c2cccnc2c1O`, the Potency result in assay [1], in assay [2], in assay [3], in assay [4] and in assay [5] was “inactive” each time.
As for `CCc1cc(-c2n[nH]c(C)c2-c2nc(C)cs2)c(O)cc1OC`, the Potency entry in assay [1] and in assay [3] was “inactive” throughout. Moreover, the activation was 5.22% [at 17.1 µM, percent relative to cAMP agonist control] in assay [2] and 34.8% [at 30.8 µM] in assay [5]. In addition, the activity change, negative = inhibition in assay [4] is -17% [at 30.8 µM].
With `N#Cc1c(NC(=O)C2CC=CCC2C(=O)O)sc2c1CCCCCC2` (stereo not given), the Potency result in assay [1] and in assay [3] was “inactive” each time. The activation in assay [2] is -2.41% [at 17.1 µM, percent relative to cAMP agonist control]; in assay [5] it was 6.58% [at 30.8 µM]. The activity change, negative = inhibition in assay [4] is -15.2% [at 30.8 µM].
Regarding `Nc1ccc(SC(F)(F)F)cc1C(=O)c1ccccc1`, the Potency entry in assay [1] and in assay [3] was “inactive” each time. Besides, the activation in assay [2] was -2.87% [at 17.1 µM, percent relative to cAMP agonist control]; in assay [5] it was 5.87% [at 30.8 µM]. Also, the activity change, negative = inhibition in assay [4] is -9.64% [at 30.8 µM].
On to `CCc1ccc(N(C(=O)c2csnn2)C(C(=O)NCc2ccccc2)c2ccco2)cc1` (stereo not given), for which the Potency entry in assay [1], in assay [2], in assay [4] and in assay [5] was “inactive” throughout. Further, the Potency in assay [3] was 16.9 µM (active).
For `O=C(O)/C(=C\c1ccc(-c2ccc(F)cc2)o1)c1ccccc1`, the Potency entry in assay [1], in assay [2], in assay [3], in assay [4] and in assay [5] was “inactive” each time.
Regarding `Cc1cccc(C)c1-c1ccc(CN2C(CC(C)C)C(=O)N(Cc3cn(CCO)nn3)CCS2(=O)=O)cc1` (stereo not given), the Potency result in assay [1] and in assay [3] was “inactive” in each case. Also, the activation is -6.44% [at 17.1 µM, percent relative to cAMP agonist control] in assay [2] and 18.7% [at 30.8 µM] in assay [5]. In addition, the activity change, negative = inhibition in assay [4] was 9.55% [at 30.8 µM].
Take `CCOC(=O)N1CCC(Nc2nc3ccccc3n3cnnc23)CC1`: the Potency result in assay [1] and in assay [3] was “inactive” throughout. Also, the activation in assay [2] is 3.86% [at 17.1 µM, percent relative to cAMP agonist control]; in assay [5], 4.26% [at 30.8 µM]. Besides, the activity change, negative = inhibition in assay [4] is -12.2% [at 30.8 µM].
On to `CCOc1ccc(-n2c(C)nc3cc(C(=O)NCc4ccc(C)cc4)ccc32)cc1`, for which the Potency result in assay [1], in assay [2], in assay [3], in assay [4] and in assay [5] was “inactive” each time.
With `CCOc1ccc2nc(NC3=NC(c4ccc(OC)cc4)CC(=O)N3)nc(C)c2c1` (stereo not given), the Potency result in assay [1] and in assay [3] was “inactive” each time. The activation in assay [2] was 2.86% [at 17.1 µM, percent relative to cAMP agonist control]; in assay [5], 10.5% [at 30.8 µM]. Besides, in assay [4], the activity change, negative = inhibition is -8.36% [at 30.8 µM].
`O=C(CSc1nc(-c2cccs2)nc2cc(=O)[nH]n12)Nc1cccc(C(F)(F)F)c1`: the Potency entry in assay [1], in assay [2], in assay [4] and in assay [5] was “inactive” each time. Also, in assay [3], the outcome was “inactive [at 12.7 µM]”.
Turning to `CC(C)(C)C(=O)N1CCC2CC1c1cc(-c3ccc4c(c3)OCO4)ccc12` (stereo not given), the Potency result in assay [1] and in assay [3] was “inactive” each time. For the same molecule, the activation was 4.8% [at 17.1 µM, percent relative to cAMP agonist control] in assay [2] and 13.1% [at 30.8 µM] in assay [5]. Also, the activity change, negative = inhibition in assay [4] was -12.7% [at 30.8 µM].
Turning to `O=C1C=C(NCc2ccccc2)c2ccccc2C1=O`, the Potency result in assay [1], in assay [2], in assay [4] and in assay [5] was “inactive” each time. For the same molecule, in assay [3], the Potency was 15.1 µM (active).
Consider `COc1ccccc1/C=C1\SC(=S)N(NS(=O)(=O)c2ccccc2)C1=O`, for which the Potency entry in assay [1], in assay [2], in assay [3], in assay [4] and in assay [5] was “inactive” each time.
